Laboratory results published in PubChem BioAssay.
Where “and” joins values, the source holds several entries; their conditions need not be identical. Equal values may be shown once. Records with an inconclusive call do not appear. Calls of active or inactive are those of the source.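 How the source made its calls, unless noted: active means normalized viability below 100% at a tested concentration; inactive means the rest.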

Legend:
[1] = liver-stage malaria parasite growth inhibition, primary screen, cell-based, HepG2, luciferase luminescence, HepG2 viability (AID 624349; in the data active means parasite load remaining mostly below about 12%, no sharp cut-off; inactive means mostly above about 10%;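 further: 100% = mean of DMSO negative control wells on the same plate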); conditions: P. berghei liver stage in HepG2, luciferase luminescence, concentration not given here; parasite load remaining: stronger effect = lower value; viability: measured here: HepG2 viability without parasites
[2] = system: Aerobactin synthetase IucA (Klebsiella pneumoniae); test: IucA aerobactin synthetase inhibitors, biochemical, Tocris library, absorbance (AID 1345561; call rule not given here;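 further: 100% = enzyme without compound and 0% = no enzyme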); conditions: purified IucA enzyme assay, absorbance (OD) read-out; stronger effect = lower value;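 tested at 8 µM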
[3] = growth inhibition of DIPG glioma cells, dose response, cell-based, SU-DIPG-XVII, MIPE5.0, CellTiter-Glo, qHTS (AID 1347060; cut-off not given, nearly all actives have AC50 up to about 26 µM;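 on AC50: cells exposed to compound for 48 hours before viability readout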); conditions: SU-DIPG-XVII viability, CellTiter-Glo ATP luminescence
[4] = growth inhibition of DIPG glioma cells, dose response, cell-based, SU-DIPG-XIII, MIPE5.0, CellTiter-Glo, qHTS (AID 1347064; cut-off not given, nearly all actives have AC50 up to about 23 µM;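 on AC50: cells exposed to compound for 48 hours before the viability read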); conditions: SU-DIPG-XIII viability, CellTiter-Glo ATP luminescence
[5] = viability loss in pontine glioma line – cell-based, SU-DIPG-XXV, MIPE5.0, CellTiter-Glo, qHTS, dose response (AID 1347065; cut-off not given, nearly all actives have AC50 up to about 26 µM;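 further: cells exposed to compound for 48 hours before ATP readout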); conditions: CellTiter-Glo ATP luminescence
[6] = JHH-DIPG-1 glioma cell viability, MIPE5.0 library, CellTiter-Glo luminescence, qHTS (AID 1347067; cut-off not given, nearly all actives have AC50 up to about 26 µM;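 further: cells exposed to compound for 48 hours before readout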); conditions: JHH-DIPG-1 glioma viability, CellTiter-Glo ATP luminescence
[7] = SU-DIPG-XXV glioma cell viability, MIPE5.0 library, qHTS (AID 1347068; cut-off not given, nearly all actives have IC50 up to about 30 µM;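 on IC50: cells exposed to compound for 48 hours before viability readout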)
[8] = sensitizers of A549 cells to miR-34 induction, primary screen, imaging, A549 dox-inducible miR-34, nuclei and caspase counts (AID 1347080;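 active means compounds whose cell count with miR-34 switched on is under 0.7 times the count with it off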); conditions: A549 miR-34 inducible, Hoechst nuclei count, 48 h
[9] = viability rescue of complex I mutant cybrids, primary screen, cell-based, galactose medium, ATP luminescence (AID 1645843;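 active means z-score of at least 1.8 in each of two replicates, scored against plate mean and spread of sample wells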;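 further: positive z means more ATP and so rescue of galactose-driven cybrid death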); conditions: complex I mutant cybrid cells, 72 h, stronger effect = higher value
[10] = growth inhibition of DIPG glioma cells, dose response, cell-based, SU-DIPG-XIII, MIPE4.0, CellTiter-Glo, qHTS (AID 1347061; cut-off not given, nearly all actives have AC50 up to about 37 µM;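 further: cells exposed to compound for 48 hours before readout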); conditions: SU-DIPG-XIII viability, CellTiter-Glo ATP luminescence
[11] = growth inhibition of DIPG glioma cells, dose response, cell-based, JHH-DIPG-1, MIPE4.0, CellTiter-Glo, qHTS (AID 1347062; cut-off not given, nearly all actives have AC50 up to about 27 µM;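 on AC50: cells exposed to compound for two days before readout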); conditions: JHH-DIPG-1 viability, CellTiter-Glo ATP luminescence
[12] = growth inhibition of DIPG glioma cells, dose response, cell-based, SU-DIPG-IV, MIPE4.0, CellTiter-Glo, qHTS (AID 1347063; cut-off not given, nearly all actives have AC50 up to about 30 µM;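 further: compound exposure lasted 48 hours before the viability readout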); conditions: SU-DIPG-IV viability, CellTiter-Glo ATP luminescence
[13] = SU-DIPG-VI glioma cell viability, MIPE4.0 library, CellTiter-Glo luminescence, qHTS (AID 1347066; cut-off not given, nearly all actives have AC50 up to about 30 µM;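 further: cells exposed to compound for 48 hours before readout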); conditions: CellTiter-Glo ATP luminescence
[14] = modifiers of HSF1 nuclear foci, imaging, Selleck Cancer Library (AID 1347162; in the data active means plate-normalised HSF1 focus index below about 0.46); conditions: human cells, at 10 µM; SSMD: measured here: HSF1 foci SSMD mean; cell count: measured here: cell number; plate-normalised HSF1 focus index: stronger effect = lower value
[15] = survival rescue of mitochondrial mutant cells in low glucose, primary screen, MELAS cybrids, Rieske KO mouse fibroblasts, CellTiter-Glo (AID 1508586;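 active means mean z-score across replicates of 1.96 or higher in either the MELAS or the Rieske mutant cell line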;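 further: z relative to plate mean and SD of compound and empty wells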)
[16] = ovarian cancer cell viability with rucaparib, profiling panel, oncology-focused library, rucaparib conditional (AID 1508598); conditions: patient-derived ovarian cancer cells, CellTiter-Glo viability, 144 h, stronger effect = lower value
[17] = ICB984 medulloblastoma cell growth inhibition, synergistic combos for chromothripsis tumors, cisplatin or BGB combos (AID 1671451; call rule not given here;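 further: cells exposed for 96 hours before readout; 0% = vehicle DMSO and 100% = killing by high DMSO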); conditions: ICB984 medulloblastoma cells, drug combinations, stronger effect = higher value
[18] = stronger effect = lower value, cell number ratio, induced over uninduced
[19] = measured here: relative caspase fold change +Dox/-Dox
[20] = measured here: total cells with miR-34 induction, stronger effect = lower value
[21] = measured here: total cells without miR-34 induction
[22] = MELAS cybrid survival, CellTiter-Glo 48 h, stronger effect = higher value
[23] = Rieske KO mouse fibroblast survival, CellTiter-Glo 72 h

Cc1cc(I)ccc1Nc1c(C(=O)NOCC2CC2)cc(F)c(F)c1F
parasite load remaining [1]: 55.5% (inactive)
viability [1]: 67.8%
remaining activity [2]: 104% (inactive)
AC50 [3]: 5.9 µM (active)
AC50 [4]: 6.61 µM (active)
AC50 [5]: 9.34 µM (active)
AC50 [6]: 4.17 µM (active)
IC50 [7]: 10.5 µM (active)
fold change [8, 18]: 1.12 (inactive)
fold change [8, 19]: 1.32
cell count [8, 20]: 1290
cell count [8, 21]: 1150
z-score [9]: -0.65 (inactive)

Fc1ccc(Cl)cc1-c1nc(Nc2ccncc2)c2nccnc2n1
remaining activity [2]: 110% (inactive)
AC50 [3]: 23.5 µM (active)
outcome [10]: inactive
outcome [11]: inactive
outcome [12]: inactive
outcome [13]: inactive
outcome [7]: inactive
fold change [8, 18]: 0.904 (inactive)
fold change [8, 19]: 1.34
cell count [8, 20]: 8670
cell count [8, 21]: 9590
z-score [9]: 1.11 (inactive)

O=c1[nH]c(-c2ccc(C(F)(F)F)cc2)nc2c1CSCC2
remaining activity [2]: 117% (inactive)
outcome [3]: inactive
outcome [11]: inactive
outcome [6]: inactive
outcome [7]: inactive
fold change [8, 18]: 0.924 (inactive) and 0.863 (inactive) and 0.929 (inactive)
fold change [8, 19]: 0.982 and 0.937 and 1.32
cell count [8, 20]: 4310 and 5060 and 7820
cell count [8, 21]: 4660 and 5860 and 8410
SSMD [14]: 1.98
cell count [14]: 7170
plate-normalised HSF1 focus index [14]: 1.12 (inactive)
z-score [15, 22]: -0.501 (inactive)
z-score [15, 23]: 0.33
viability ([16]; at 0.000305 µM, OCI-C5x cells, with rucaparib 10 µM, 100% = cells with rucaparib alone): 100% (inactive)
viability ([16]; at 0.000305 µM, OCI-C5x cells, without rucaparib): 93.7% (active)
viability ([16]; at 0.000305 µM, OCI-P5x cells, with rucaparib 20 µM, 100% = cells with rucaparib alone): 98.7% (active)
viability ([16]; at 0.000305 µM, OCI-P5x cells, without rucaparib): 103% (inactive)
viability ([16]; at 0.00122 µM, OCI-C5x cells, with rucaparib 10 µM, 100% = cells with rucaparib alone): 108% (inactive)
viability ([16]; at 0.00122 µM, OCI-C5x cells, without rucaparib): 99.5% (active)
viability ([16]; at 0.00122 µM, OCI-P5x cells, with rucaparib 20 µM, 100% = cells with rucaparib alone): 107% (inactive)
viability ([16]; at 0.00122 µM, OCI-P5x cells, without rucaparib): 106% (inactive)
viability ([16]; at 0.00488 µM, OCI-C5x cells, with rucaparib 10 µM, 100% = cells with rucaparib alone): 121% (inactive)
viability ([16]; at 0.00488 µM, OCI-C5x cells, without rucaparib): 102% (inactive)
viability ([16]; at 0.00488 µM, OCI-P5x cells, with rucaparib 20 µM, 100% = cells with rucaparib alone): 110% (inactive)
viability ([16]; at 0.00488 µM, OCI-P5x cells, without rucaparib): 99.8% (active)
viability ([16]; at 0.0195 µM, OCI-C5x cells, with rucaparib 10 µM, 100% = cells with rucaparib alone): 109% (inactive)
viability ([16]; at 0.0195 µM, OCI-C5x cells, without rucaparib): 102% (inactive)
viability ([16]; at 0.0195 µM, OCI-P5x cells, with rucaparib 20 µM, 100% = cells with rucaparib alone): 114% (inactive)
viability ([16]; at 0.0195 µM, OCI-P5x cells, without rucaparib): 113% (inactive)
viability ([16]; at 0.0781 µM, OCI-C5x cells, with rucaparib 10 µM, 100% = cells with rucaparib alone): 110% (inactive)
viability ([16]; at 0.0781 µM, OCI-C5x cells, without rucaparib): 104% (inactive)
viability ([16]; at 0.0781 µM, OCI-P5x cells, with rucaparib 20 µM, 100% = cells with rucaparib alone): 106% (inactive)
viability ([16]; at 0.0781 µM, OCI-P5x cells, without rucaparib): 105% (inactive)
viability ([16]; at 0.313 µM, OCI-C5x cells, with rucaparib 10 µM, 100% = cells with rucaparib alone): 107% (inactive)
viability ([16]; at 0.313 µM, OCI-C5x cells, without rucaparib): 102% (inactive)
viability ([16]; at 0.313 µM, OCI-P5x cells, with rucaparib 20 µM, 100% = cells with rucaparib alone): 105% (inactive)
viability ([16]; at 0.313 µM, OCI-P5x cells, without rucaparib): 94.6% (active)
viability ([16]; at 1.25 µM, OCI-C5x cells, with rucaparib 10 µM, 100% = cells with rucaparib alone): 107% (inactive)
viability ([16]; at 1.25 µM, OCI-C5x cells, without rucaparib): 99.4% (active)
viability ([16]; at 1.25 µM, OCI-P5x cells, with rucaparib 20 µM, 100% = cells with rucaparib alone): 113% (inactive)
viability ([16]; at 1.25 µM, OCI-P5x cells, without rucaparib): 103% (inactive)
viability ([16]; at 5 µM, OCI-C5x cells, with rucaparib 10 µM, 100% = cells with rucaparib alone): 115% (inactive)
viability ([16]; at 5 µM, OCI-C5x cells, without rucaparib): 112% (inactive)
viability ([16]; at 5 µM, OCI-P5x cells, with rucaparib 20 µM, 100% = cells with rucaparib alone): 105% (inactive)
viability ([16]; at 5 µM, OCI-P5x cells, without rucaparib): 99% (active)
z-score [9]: 0.565 (inactive)
inhibition ([17]; BGB IC20 combo, at 0.005 µM): -4.67%
inhibition ([17]; BGB IC40 combo, at 0.005 µM): -45.8%
inhibition ([17]; BGB IC40 combo, at 0.05 µM): -11.7%
inhibition ([17]; at 0.5 µM): -27.1% (inactive)
inhibition ([17]; cisplatin combo, at 0.05 µM): -15.7%
inhibition ([17]; cisplatin combo, at 0.5 µM): -29.5%
inhibition ([17]; cisplatin combo, at 5 µM): -33.3%
inhibition ([17]; measured here: 5 uM single agent, at 5 µM): -7.99%

CCOc1cc(C(=O)Nc2ccc(Cl)c(-c3nc4ccccc4[nH]3)c2)cc(OCC)c1OCC
remaining activity [2]: 119% (inactive)
outcome [3]: inactive
AC50 [10]: 10.5 µM (active)
outcome [13]: inactive
outcome [7]: inactive
fold change [8, 18]: 0.991 (inactive)
fold change [8, 19]: 0.843
cell count [8, 20]: 5960
cell count [8, 21]: 6020
SSMD [14]: 4.38
cell count [14]: 6790
plate-normalised HSF1 focus index [14]: 1.26 (inactive)
z-score [9]: 0.375 (inactive)

Nc1ncnc2nc(-c3ccc(N4CCOCC4)nc3)cc(-c3cccc(Br)c3)c12
parasite load remaining [1]: 57.8% (inactive)
viability [1]: 155%
remaining activity [2]: 93.4% (inactive)
outcome [3]: inactive
outcome [11]: inactive
outcome [4]: inactive
outcome [6]: inactive
fold change [8, 18]: 0.949 (inactive)
fold change [8, 19]: 1.03
cell count [8, 20]: 7250
cell count [8, 21]: 7640
z-score [9]: 2.27 (active)

CCOC(=O)C1=C(C)NC(=S)NC1c1cccc(O)c1 (stereo unspecified)
remaining activity [2]: 109% (inactive)
outcome [3]: inactive
outcome [10]: inactive
outcome [4]: inactive
outcome [13]: inactive
outcome [6]: inactive
outcome [7]: inactive
fold change [8, 18]: 0.947 (inactive) and 1.05 (inactive)
fold change [8, 19]: 1 and 0.625
cell count [8, 20]: 2900 and 8090
cell count [8, 21]: 3060 and 7690
z-score [9]: 0.085 (inactive)

CC(C)[C@H](CO)Nc1nc(Nc2ccc(C(=O)O)c(Cl)c2)c2ncn(C(C)C)c2n1
remaining activity [2]: 110% (inactive)
outcome [3]: inactive
outcome [10]: inactive
outcome [4]: inactive
AC50 [13]: 23.5 µM (active)
outcome [6]: inactive
outcome [7]: inactive
fold change [8, 18]: 0.902 (inactive)
fold change [8, 19]: 0.706
cell count [8, 20]: 8820
cell count [8, 21]: 9770
z-score [9]: 0.185 (inactive)

CC(Oc1ccc(O)cc1)(P(=O)(O)O)P(=O)(O)O
remaining activity [2]: 115% (inactive)
outcome [3]: inactive
outcome [10]: inactive
outcome [11]: inactive
outcome [12]: inactive
outcome [4]: inactive
outcome [13]: inactive
outcome [6]: inactive
outcome [7]: inactive
fold change [8, 18]: 0.98 (inactive)
fold change [8, 19]: 0.597
cell count [8, 20]: 9020
cell count [8, 21]: 9200
z-score [9]: -0.285 (inactive)

CCOC(=O)C1=C(N)Oc2ccc(Br)cc2C1C(C#N)C(=O)OCC (stereo unspecified)
remaining activity [2]: 92.3% (inactive)
AC50 [3]: 26.3 µM (active)
outcome [10]: inactive
AC50 [11]: 23.5 µM (active)
AC50 [5]: 23.5 µM (active)
AC50 [13]: 20.9 µM (active)
outcome [7]: inactive
fold change [8, 18]: 1.02 (inactive)
fold change [8, 19]: 1.4
cell count [8, 20]: 6950
cell count [8, 21]: 6840
z-score [9]: -0.87 (inactive)

COc1ccc([C@@H]2CNC(=O)C2)cc1OC1CCCC1
remaining activity [2]: 102% (inactive)
outcome [3]: inactive
outcome [11]: inactive
outcome [4]: inactive
outcome [6]: inactive
outcome [7]: inactive
fold change [8, 18]: 0.954 (inactive)
fold change [8, 19]: 0.878
cell count [8, 20]: 8940
cell count [8, 21]: 9370
z-score [9]: -0.11 (inactive)

O=Nc1c(-c2c(O)[nH]c3cc(Br)ccc23)[nH]c2ccccc12
parasite load remaining [1]: 17.4% (inactive)
viability [1]: 92.7%
remaining activity [2]: 107% (inactive)
AC50 [3]: 8.33 µM (active)
outcome [10]: inactive
AC50 [11]: 20.9 µM (active)
AC50 [12]: 3.32 µM (active)
AC50 [4]: 14.8 µM (active)
AC50 [5]: 7.42 µM (active)
AC50 [13]: 20.9 µM (active)
AC50 [6]: 14.8 µM (active)
IC50 [7]: 10.5 µM (active)
z-score [15, 22]: -0.015 (inactive)
z-score [15, 23]: 1.62
z-score [9]: -1.29 (inactive) and -0.705 (inactive)
